Screening results as filed in PubChem.
Rows were chosen to be rich in hits. Some 11% of all compounds tested hit in one or more screens of this group.
IMPase inh – cell-permeable inhibitors of inositol monophosphatase (IMPase). inhibition (IP1 accumulation), % at 46.1 µM. 120,000 tested, under 10 active. CHO-M1 cells, IP1 accumulation, HTRF TR-FRET ratio. P97697; active means well fitted curve in the direction sought with a large enough effect in the signal ratio, not every such curve was filed as active; inconclusive means small, poorly fitted or top-dose-only effect, or a change in a side signal; inactive means no such curve, though single readings can be large or run the other way; the % refers to the signal ratio;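 further: cells stimulated with carbachol in lithium chloride buffer; plate controls were DMSO basal wells for no effect and reference inhibitor wells for full effect; higher means more IMPase inhibition seen as more IP1 and lower FRET ratio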
Target sequence (P97697 whole entry, looked up): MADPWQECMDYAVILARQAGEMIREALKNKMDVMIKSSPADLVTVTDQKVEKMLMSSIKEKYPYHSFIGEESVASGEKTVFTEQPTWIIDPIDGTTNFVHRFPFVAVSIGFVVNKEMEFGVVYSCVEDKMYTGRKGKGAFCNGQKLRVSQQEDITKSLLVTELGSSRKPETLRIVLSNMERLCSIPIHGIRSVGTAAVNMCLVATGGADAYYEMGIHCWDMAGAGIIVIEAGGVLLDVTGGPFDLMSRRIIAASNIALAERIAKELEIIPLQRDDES
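The IP-One HTRF competitive assay in carbachol-stimulated CHO-M1 cells quantifies cellular IP1. Compounds spanned up to 46 uM final, and activity is expressed as AC50 from concentration-response fits of the ratio and donor data.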
12-hLO inh – inhibitors of human 12-lipoxygenase (ALOX12); Potency, µM (titrated, usually from 57.1 µM), for inactives: top-dose activity change, negative = inhibition, hits mostly inhibitors; 150,000 compounds, 0.12% hits; purified 12-hLO, xylenol orange hydroperoxide absorbance; P18054; active means well fitted curve in the direction sought with a large enough effect; inconclusive means small, poorly fitted or top-dose-only effect, or another doubt; inactive means no such curve, though single readings can be large; an effect the other way counts as inactive or inconclusive; further: potency means the concentration at half of the fitted maximal effect; nearly all actives have a fitted effect of over 55% in size
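150 nM 12hLO, 25 mM Hepes pH 7.0 + 0.01% Triton X-100; cpd preinc 15 min RT; 40 uM arachidonic acid, 30 min RT; Fe-XO 30 min; A573/A405 ratio as read-out.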
PNC inhibitor – inhibitors of perinucleolar compartment assembly | activity change (PNC), negative = inhibition, % at 10 µM | 140,000 compounds, 3.1% hits | AID 2417 | PC3M PTB-GFP, PNC prevalence imaging, 16 h; active compounds read low;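 active means readout at or below -70, meaning at least 70% loss of cells showing the perinucleolar compartment, a nuclear body marking cancer cells; inconclusive means readout between -30 and a set limit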;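 further: plate controls were DMSO wells for no effect and camptothecin positive control wells for full effect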
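Read-out is percentage of cells bearing a perinucleolar compartment, from automated 20x imaging of fixed, Hoechst-stained PC3M PTB-GFP cells. Cells were seeded 4 h, then exposed 16 h to compound (23 nl of library stock) in duplicate plates.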
IMPase Li cell – cell-permeable IMPase inhibitors with lithium potentiation; AID 1457; Potency, µM (doses to about 59.4 µM), for the others: at the top dose activity, negative = IMPase inhibition, most hits filed as inhibitors; CHO-M1 cells, IP1 TR-FRET (IP-One), carbachol + lithium; 210,000 compounds, 0.35% hits; active means well fitted curve in the direction sought with a large enough effect; inconclusive means small, poorly fitted or top-dose-only effect, or another doubt; inactive means no such curve, though single readings can be large; an effect the other way counts as inactive or inconclusive;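 further: IP1 builds up when IMPase is blocked and the TR-FRET signal falls; potency means the concentration at half of the fitted maximal effect; plate controls were basal vehicle for no effect and high inhibitor control for full effect; nearly all actives have a fitted effect of over 50% in size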
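CHO cells stably expressing M1 receptor (2000/well) were cultured 16–30 h, then exposed to compounds with a small lithium addition for 30 min at 37C. IP1 was measured by TR-FRET competition; AC50 from Hill fits.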
HPGD inh – inhibitors of human 15-hydroxyprostaglandin dehydrogenase (HPGD) | purified HPGD, NADH fluorescence kinetic, PGE2 substrate | P15428 | AID 894 | 150,000 compounds, 4.3% hits | Potency, µM, for inactives: top-dose activity change, negative = inhibition, hits mostly inhibitors; further: potency means the concentration at half of the fitted maximal effect
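20 nM HPGD preincubated 15 min at room temperature with compound in 50 mM Tris-HCl pH 8, 0.01% Tween 20. Started with 1 mM NAD+ and 30 uM prostaglandin E2; NADH fluorescence (360/450 nm) read 5 times over 30-s intervals, last minus first.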
ALDH1A1 inh – blocks purified human ALDH1A1 activity; P00352; 220,000 compounds, 7.3% hits; Purified ALDH1A1, NADH fluorescence, propionaldehyde substrate; Potency, µM (series often up to 75.3 µM), for inactives: at the top dose activity, negative = inhibition, hits mostly inhibitors;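 further: potency means the concentration at half of the fitted maximal effect; plate controls were no enzyme wells and a reference inhibitor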
Target sequence (P00352 whole entry, looked up): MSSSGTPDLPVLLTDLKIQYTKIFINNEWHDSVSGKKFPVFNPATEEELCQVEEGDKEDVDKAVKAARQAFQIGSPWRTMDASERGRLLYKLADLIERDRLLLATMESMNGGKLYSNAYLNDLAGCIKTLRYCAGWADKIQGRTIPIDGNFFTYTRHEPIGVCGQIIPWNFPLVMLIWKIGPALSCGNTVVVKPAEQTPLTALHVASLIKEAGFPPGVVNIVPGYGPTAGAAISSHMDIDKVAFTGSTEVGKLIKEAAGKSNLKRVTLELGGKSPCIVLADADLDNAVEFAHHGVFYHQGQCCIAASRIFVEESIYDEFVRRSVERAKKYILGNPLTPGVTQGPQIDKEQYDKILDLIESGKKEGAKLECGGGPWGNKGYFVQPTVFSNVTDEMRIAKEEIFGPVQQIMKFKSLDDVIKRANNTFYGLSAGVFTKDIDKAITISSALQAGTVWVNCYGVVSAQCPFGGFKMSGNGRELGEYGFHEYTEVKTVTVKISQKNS
* hit, by the source's call; [ ] = remark or other dose. Unless noted, the call rests on the fitted dose curve; in most records, active means well fitted inhibition curve with a large enough effect (not every such curve was filed as active); inconclusive means small, poorly fitted or top-dose-only effect, or another doubt; inactive means no such curve, though single readings can be large or run the other way. Unless noted, on the % scale 0 is the no-effect control and ±100 the full control effect.

For COC(=O)c1cccc(-n2c(C)cc(C=O)c2C)c1 the results were 12-hLO inh -8%, PNC inhibitor 5, IMPase Li cell -7%, HPGD inh -13% and ALDH1A1 inh 7.9µM*.
Screening CC(=O)c1cccc(NC(=O)Cn2c(-c3cncs3)nc3ccccc32)c1 returned IMPase inh -10.
Screening O=C(CSc1nnc(COc2cccc3cccnc23)o1)N1CCc2ccccc21 returned IMPase inh 0, 12-hLO inh -2%, PNC inhibitor inconclusive, IMPase Li cell -15%[38.3 µM], HPGD inh -12% and ALDH1A1 inh 14µM*.
Screening Cc1cccc(C)c1NC(=O)C(c1ccccc1)N1CCN(C(=O)c2ccco2)CC1 (stereo unspecified) returned 12-hLO inh 2%, PNC inhibitor 34, IMPase Li cell -4%, HPGD inh -7% and ALDH1A1 inh 25µM*.
Screening CN1N=C(C(=O)N2CCN(c3ccc([N+](=O)[O-])cc3)CC2)CCC1=O returned 12-hLO inh 1%, PNC inhibitor -94*, IMPase Li cell -7%, HPGD inh -10% and ALDH1A1 inh inconclusive.
CC(C)(N=NC(C)(C)C1=NCCN1)C1=NCCN1 was read as 12-hLO inh -5%[11.4 µM], IMPase Li cell 20%, HPGD inh -12% and ALDH1A1 inh 0%[13.5 µM].
CCOC(=O)c1cc(CC)sc1/N=C/C1=C(O)CC(C)(C)CC1=O was read as 12-hLO inh -2%, PNC inhibitor 4, IMPase Li cell 13%, HPGD inh -20% and ALDH1A1 inh 11µM*.
C=CCOC(=O)N[C@@H](Cc1ccccc1)/C(C(=O)OC)=C(\C)NCc1ccccc1 was read as IMPase Li cell 22%, HPGD inh -2% and ALDH1A1 inh inconclusive.
`O=S(=O)(NCc1ccc(F)cc1)c1ccc2c(c1)OCCO2` gave IMPase inh -3, 12-hLO inh 6%, PNC inhibitor 54, IMPase Li cell 4%[38.3 µM], HPGD inh -12% and ALDH1A1 inh -14%.
`CCCc1nn(C)c(C(N)=O)c1[N+](=O)[O-]` gave IMPase Li cell -6% and ALDH1A1 inh 4%.
`CCCn1cnc2c(sc3nc4c(cc32)CSC(C)(C)C4)c1=O` gave IMPase inh -4, 12-hLO inh -1%, PNC inhibitor inconclusive, IMPase Li cell 13%[38.3 µM], HPGD inh -26% and ALDH1A1 inh 0.56µM*.
O=C(CSc1nc2ccccc2[nH]1)N1CCN(c2ccc(F)cc2)CC1 was read as IMPase inh 14, 12-hLO inh -1%, PNC inhibitor 33, IMPase Li cell 9%[38.3 µM], HPGD inh -11% and ALDH1A1 inh 25µM*.
COc1cccc(CN2CCN(C(=O)c3ccc(-c4ccccc4)cc3)CC2)c1 was read as 12-hLO inh -4%, PNC inhibitor -4, IMPase Li cell 6%, HPGD inh -15% and ALDH1A1 inh inconclusive.
Nc1cc(=O)[nH]c(SCC(=O)Nc2ccc(S(=O)(=O)N3CCCCC3)cc2)n1 was read as IMPase Li cell 9% and ALDH1A1 inh 19µM*.
CNc1ccc(Br)cc(C(=O)/C=C/c2cccc(OC)c2OC)c1=O was read as IMPase inh inconclusive, 12-hLO inh -21%, PNC inhibitor -22, IMPase Li cell 20%, HPGD inh 14µM* and ALDH1A1 inh 16µM*.
Screening Cc1noc2c1C(c1ccc(N(C)C)cc1)C1=C(CC(C)(C)CC1=O)N2 (stereo unspecified) returned IMPase inh -3, 12-hLO inh -1%, PNC inhibitor 64, IMPase Li cell 5%[38.3 µM], HPGD inh -17% and ALDH1A1 inh 22µM*.
For CC(=O)c1sc(C(=O)O)c(-c2ccco2)c1-c1ccco1 the results were ALDH1A1 inh 3%.
O=C(Cc1ccc(Cl)cc1)c1c(O)cc(O)cc1O was read as IMPase inh 5, 12-hLO inh -9%, IMPase Li cell 23%, HPGD inh inconclusive and ALDH1A1 inh 3%.
CCCCCCOc1ccc(C(CC(=O)O)C(N)=O)cc1 (stereo unspecified) was read as IMPase inh -12, 12-hLO inh 0%, PNC inhibitor -104*, IMPase Li cell -8%[38.3 µM], HPGD inh -8% and ALDH1A1 inh 2%.
Screening CCc1ccc2oc(-c3cccc(NC(=O)c4cc5ccccc5o4)c3)nc2c1 returned IMPase inh -14.
`CCCCC(=O)Nc1cccc(C(=O)Nc2ccccc2C(=O)O)c1` gave IMPase Li cell 3% and ALDH1A1 inh -1%.
Screening Oc1cccc(/C=N\Nc2nncc(-c3ccccc3)n2)c1 returned IMPase Li cell 12% and ALDH1A1 inh 7%.
O=C(c1ccco1)N(Cc1cccc([N+](=O)[O-])c1)c1ccc(Br)cc1 was read as IMPase Li cell 9% and ALDH1A1 inh 22µM*.
`CCCCN1C(=O)C2Cc3c([nH]c4ccccc34)CN2C1=S` (stereo unspecified) gave IMPase Li cell 11% and ALDH1A1 inh inconclusive.
For O=c1[nH]ccc2c(S(=O)(=O)N3CCCNCC3)cccc12 the results were 12-hLO inh 1%[0.00818 µM], IMPase Li cell -17%, HPGD inh inconclusive and ALDH1A1 inh inconclusive.
Screening C=CCOC(=O)N[C@@H](c1cccs1)C(C(C)=O)C(C)=O returned IMPase Li cell -6%, HPGD inh -4% and ALDH1A1 inh 1%.
`COc1ccc(C)cc1NC(=O)CN1CCN(S(=O)(=O)c2ccc(Br)cc2)CC1` gave IMPase inh -4, 12-hLO inh -5%, PNC inhibitor -28, IMPase Li cell 5%[38.3 µM], HPGD inh -10% and ALDH1A1 inh 0.16µM*.
CCc1ccc(CCC(=O)Nc2ccc(C)c(C)c2)o1 was read as IMPase inh 10, 12-hLO inh 31%, PNC inhibitor -11, IMPase Li cell 17%[38.3 µM], HPGD inh -25% and ALDH1A1 inh 13µM*.
`C[C@H]1C[C@]2(O[C@@H]2C)C(=O)O[C@@H]2CCN(C)C/C=C(/COC(=O)[C@]1(C)O)C2=O` gave IMPase inh 7, 12-hLO inh -3%, IMPase Li cell 7%, HPGD inh -5% and ALDH1A1 inh 6%.
